In PubChem BioAssay (EPA / NIEHS):
Calls of active or inactive are those of the source. Rule for the calls: active = hit-call score of the fitted dose curve at least 0.9, where 1 is the maximum; inactive = score below 0.9.

Legend:
[1] = read-out: Tumor necrosis factor receptor superfamily member 6 (Homo sapiens) (UniProt P25445); assay: LTEA_HepaRG_FAS: Life Technologies and Expression Analysis (LTEA) Assay for Fas cell surface death receptor (FAS) using HepaRG (AID 2283447); settings: mRNA level, 48 h; actives raise or lower the signal
Procedure, shortened: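 Differentiated human HepaRG cells, pre-cultured 48 h, were exposed in duplicate for 48 h to 8-point half-log concentrations (top 100 uM, 0.5% DMSO) in serum-free induction medium; FAS mRNA measured by qRT-PCR, normalized to ACTB/GAPDH/POLR2A, bidirectional fit versus DMSO.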

[2] = read-out: Fatty acid synthase (Homo sapiens) (UniProt P49327); assay: LTEA_HepaRG_FASN: Life Technologies and Expression Analysis (LTEA) Assay for Fatty Acid Synthase (FASN) using HepaRG (AID 2283448); settings: mRNA level, 48 h; actives raise or lower the signal
Procedure, shortened: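 FASN expression changes, up or down relative to 0.5% DMSO, were measured by qRT-PCR in human HepaRG cells after 48 h treatment with chemicals at eight concentrations (half-log steps from 100 uM).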

Sequence of Fatty acid synthase (Homo sapiens) (P49327 whole entry, looked up): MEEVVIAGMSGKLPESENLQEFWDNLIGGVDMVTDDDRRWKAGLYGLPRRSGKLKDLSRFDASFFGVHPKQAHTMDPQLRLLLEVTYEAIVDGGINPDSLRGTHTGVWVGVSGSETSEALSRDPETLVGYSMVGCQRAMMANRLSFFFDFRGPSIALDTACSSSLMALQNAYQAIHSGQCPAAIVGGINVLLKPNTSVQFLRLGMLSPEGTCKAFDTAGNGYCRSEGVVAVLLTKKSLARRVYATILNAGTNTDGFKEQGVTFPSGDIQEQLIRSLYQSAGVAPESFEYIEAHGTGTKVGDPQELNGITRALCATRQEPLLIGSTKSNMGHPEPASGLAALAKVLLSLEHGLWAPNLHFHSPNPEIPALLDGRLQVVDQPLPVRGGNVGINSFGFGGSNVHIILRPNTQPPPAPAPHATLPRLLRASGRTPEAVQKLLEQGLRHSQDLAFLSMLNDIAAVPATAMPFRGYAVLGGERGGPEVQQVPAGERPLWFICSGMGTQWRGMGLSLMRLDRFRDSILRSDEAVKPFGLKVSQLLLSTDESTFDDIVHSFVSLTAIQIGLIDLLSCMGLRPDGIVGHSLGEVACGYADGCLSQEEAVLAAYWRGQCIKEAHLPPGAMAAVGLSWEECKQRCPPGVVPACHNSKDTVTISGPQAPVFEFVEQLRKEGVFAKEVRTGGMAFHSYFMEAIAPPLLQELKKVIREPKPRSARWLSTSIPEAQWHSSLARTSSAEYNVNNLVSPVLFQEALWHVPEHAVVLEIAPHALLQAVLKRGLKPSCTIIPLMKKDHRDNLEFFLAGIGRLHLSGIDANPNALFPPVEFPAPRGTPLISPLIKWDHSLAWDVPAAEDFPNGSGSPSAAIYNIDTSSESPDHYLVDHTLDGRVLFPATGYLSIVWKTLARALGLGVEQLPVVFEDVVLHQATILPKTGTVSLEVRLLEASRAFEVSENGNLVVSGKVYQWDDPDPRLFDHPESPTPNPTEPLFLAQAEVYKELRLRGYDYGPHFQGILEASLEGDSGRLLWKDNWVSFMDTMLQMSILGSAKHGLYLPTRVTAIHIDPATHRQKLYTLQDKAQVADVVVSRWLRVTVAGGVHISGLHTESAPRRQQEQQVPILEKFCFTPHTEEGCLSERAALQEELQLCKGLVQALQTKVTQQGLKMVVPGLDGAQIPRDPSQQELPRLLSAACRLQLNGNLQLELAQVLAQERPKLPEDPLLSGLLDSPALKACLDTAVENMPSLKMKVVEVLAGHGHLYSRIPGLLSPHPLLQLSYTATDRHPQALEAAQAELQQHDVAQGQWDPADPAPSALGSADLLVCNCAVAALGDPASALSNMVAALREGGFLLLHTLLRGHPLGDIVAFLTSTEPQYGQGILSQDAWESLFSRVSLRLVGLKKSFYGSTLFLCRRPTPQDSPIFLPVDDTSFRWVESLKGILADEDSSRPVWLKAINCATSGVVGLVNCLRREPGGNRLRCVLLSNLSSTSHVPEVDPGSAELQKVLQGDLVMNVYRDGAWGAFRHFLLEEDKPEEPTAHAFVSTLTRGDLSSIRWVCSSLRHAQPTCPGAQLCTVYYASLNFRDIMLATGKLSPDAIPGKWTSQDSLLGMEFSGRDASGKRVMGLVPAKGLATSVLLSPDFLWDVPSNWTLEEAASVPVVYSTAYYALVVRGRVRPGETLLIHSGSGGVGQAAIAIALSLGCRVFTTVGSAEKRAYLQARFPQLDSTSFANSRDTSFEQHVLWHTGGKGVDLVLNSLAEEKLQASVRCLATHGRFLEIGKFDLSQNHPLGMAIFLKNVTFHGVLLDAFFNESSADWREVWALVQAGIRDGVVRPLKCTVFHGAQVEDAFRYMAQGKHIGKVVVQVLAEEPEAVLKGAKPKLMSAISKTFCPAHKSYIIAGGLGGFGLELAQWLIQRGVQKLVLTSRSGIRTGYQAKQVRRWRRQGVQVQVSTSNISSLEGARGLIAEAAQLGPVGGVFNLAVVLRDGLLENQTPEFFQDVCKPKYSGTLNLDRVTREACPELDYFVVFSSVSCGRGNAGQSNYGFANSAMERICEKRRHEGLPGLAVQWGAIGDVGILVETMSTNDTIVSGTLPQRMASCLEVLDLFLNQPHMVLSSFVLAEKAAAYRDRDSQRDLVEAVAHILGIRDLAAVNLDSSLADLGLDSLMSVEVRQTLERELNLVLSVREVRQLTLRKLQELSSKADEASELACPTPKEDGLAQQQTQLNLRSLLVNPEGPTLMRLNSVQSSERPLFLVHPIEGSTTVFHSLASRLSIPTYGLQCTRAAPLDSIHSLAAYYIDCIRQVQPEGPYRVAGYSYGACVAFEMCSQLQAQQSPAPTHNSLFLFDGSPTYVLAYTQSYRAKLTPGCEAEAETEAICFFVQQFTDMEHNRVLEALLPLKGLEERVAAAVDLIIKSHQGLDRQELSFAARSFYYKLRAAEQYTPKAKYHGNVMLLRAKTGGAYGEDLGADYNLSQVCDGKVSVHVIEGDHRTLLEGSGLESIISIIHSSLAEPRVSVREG

SMILES | AC50 [1] | AC50 [2] | outcome [1] | outcome [2]
Cc1oc(-c2ccccc2)nc1CCOc1cccc2c1ccn2CCC(=O)O | 87.9 µM (active) | 11.9 µM (active) | – | –
OC[C@@H](O)[C@@H](O)[C@H](O)[C@H](O)CO | – | – | inactive | inactive
CC1(C)NC(=O)NC1=O | – | – | inactive | inactive
COCCOCCOC | 0.382 µM (active) | – | – | inactive
COc1cc(-c2nc(NC(=O)c3cc4cc(C)cc(C)c4n3CC(=O)O)sc2CCC2CCCCC2)c(OC)cc1Cl | 20.8 µM (active) | – | – | inactive
CC(=O)Oc1ccccc1C(=O)O | – | – | inactive | inactive
CC(=O)OC/C=C(\C)CCC=C(C)C | – | – | inactive | inactive
CC(C)c1ccc(C(=O)N=C(N)N)cc1S(C)(=O)=O | 0.669 µM (active) | – | – | inactive
CNCc1cc(F)ccc1Oc1ccc(Cl)c(Cl)c1 | – | 50 µM (active) | inactive | –
FC(F)(F)C(F)(F)C(F)(F)C(F)(F)C(F)(F)C(F)(F)CCI | – | – | inactive | inactive
O=C(O)Cc1ccccc1Nc1c(Cl)cccc1Cl | – | – | inactive | inactive
CCCCN(CCCC)CCCC | – | – | inactive | inactive
CC(CO)OC(C)CO (stereo not drawn) (tested in a mixture with another compound) | – | – | inactive | inactive
CCCCCC(=O)O | – | – | inactive | inactive
Cc1ccc(Cl)cc1 | – | – | inactive | inactive
CCCCCCC(=O)OCC | – | – | inactive | inactive
CCOC(=O)CCC(=O)OCC | 85.1 µM (active) | – | – | inactive
CC(=O)OCCOCCOCCOC(C)=O | – | – | inactive | inactive
Cc1ccc(C)c(O)c1C | – | – | inactive | inactive
CC(=O)C(C)=CC1C(C)=CCCC1(C)C (stereo not drawn) | – | – | inactive | inactive
NS(=O)(=O)c1cc2c(cc1Cl)NCNS2(=O)=O | – | – | inactive | inactive
CCCCCCCC=O | – | – | inactive | inactive
Cc1ccc(C(C)C)c(O)c1 | – | – | inactive | inactive
COCCOC[C@H](CC1(C(=O)NC2CCC(C(=O)O)CC2)CCCC1)C(=O)Oc1ccc2c(c1)CCC2 (stereo partly drawn) | – | – | inactive | inactive
Cc1cc(=O)[nH]c(=S)[nH]1 | – | – | inactive | inactive
CCCCC(CC)COC(=O)CC(C(=O)OCC(CC)CCCC)S(=O)(=O)O (stereo not drawn) | 83.5 µM (active) | 80.5 µM (active) | – | –
CCCCCCCCCCCCCO | – | – | inactive | inactive
O=C(N[C@@H](Cc1ccccc1)[C@@H](O)C(=O)N1C[C@@H](O)[C@@H](O)C1)c1cc2cc(Cl)ccc2[nH]1 | – | – | inactive | inactive
CC(C)(C)c1cc(O)c(C(C)(C)C)cc1O | 81.7 µM (active) | 50 µM (active) | – | –
